PubChem BioAssay AID2161 (National Center for Advancing Translational Sciences (NCATS), 2009)
Values joined by “and” are separate entries in the source; they are usually repeats but may differ in a detail not shown here. Identical values can stand only once. The list shows a part of the results. Unmarked numbers belong to inactive results. Active and inactive are the calls of the source. Calls follow the shape of the dose curve; as a rule, active = well fitted inhibition curve with a large enough effect; inactive = no such curve, though single readings can be large or run the other way.

Molecular target: Papain (Carica papaya) (UniProt P00784)
Test: qHTS Assay for Inhibitors of Papain: Counterscreen for Cruzain Assay
Conditions: purified papain, Z-FR-AMC fluorescence cleavage; max response, negative = inhibition: active compounds read low
Description: Assay Provider: Shoichet, Brian; University of California, San Fancisco Screening Center PI: Austin, C.P. Screening Center: NIH Chemical Genomics Center [NCGC] The following papain assay is a counterscreen for a related protein cruzain (AID: 1478). Cruzain is a cysteine protease from the tropical parasite Trypanosoma cruzi. Activity against papain was used to help prioritize chemical series active against cruzain. Papain is a closely related cysteine protease known to utilize the same Z-FR-AMC fluorogenic substrate as cruzain. The fluorogenic assay used for cruzain was utilized here as well, with the exception of the reducing agent, which was 5 mM cystein here instead of DTT. Fluorogenic coumarin-based Z-FR-AMC substrate was used; proteolytic cleavage releases AMC, whose fluorescence is measured at 360 nm excitation and 450 nm emission. Purified papain was supplied by the labs of Profs. James McKerrow and Brian Shoichet, UC San Francisco. This assay had 0.01% Triton X-100 concentration.
Buffer: 100 mM Sodium Acetate, pH 5.5, 5 mM DTT, Triton X-100 concentration: 0.01%. Reagents/Controls: Buffer in columns 3 and 4 as negative control (no enzyme). Substrate solution: 2 uM final concentration of Z-FR-AMC (catalog number I-1160, Bachem) dispensed throughout the plate. Enzyme: 12 nM Papain final concentration. Assay Steps: Three uL of enzyme or buffer were dispensed to 1536-well Greiner black solid bottom plates. Compounds and controls (23 nL) were transferred via Kalypsys PinTool. The plates were incubated for 15 min at room temperature, and then 1 uL of substrate solution was added to start the reaction. The plates were immediately transferred to and read 4 times every 30 seconds for 2 min on ViewLux High-throughput CCD imager (Perkin-Elmer) using 360 nm excitation and 450 nm emission fluorescence protocol. The fluorescence intensity difference between the third and the first time points (time lapse of 60 seconds) was used to compute reaction progress. Data was normalized to neutral (no compound) and negative (no enzyme) controls.
Also: nearly all actives have a fitted effect of over 35% in size.
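For max response, negative = inhibition in this document: 0% = no-compound wells and -100% = no-enzyme wells.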
Potency is read from the fitted curve at half-maximal effect.

Papain (Carica papaya), sequence (P00784 whole entry, looked up): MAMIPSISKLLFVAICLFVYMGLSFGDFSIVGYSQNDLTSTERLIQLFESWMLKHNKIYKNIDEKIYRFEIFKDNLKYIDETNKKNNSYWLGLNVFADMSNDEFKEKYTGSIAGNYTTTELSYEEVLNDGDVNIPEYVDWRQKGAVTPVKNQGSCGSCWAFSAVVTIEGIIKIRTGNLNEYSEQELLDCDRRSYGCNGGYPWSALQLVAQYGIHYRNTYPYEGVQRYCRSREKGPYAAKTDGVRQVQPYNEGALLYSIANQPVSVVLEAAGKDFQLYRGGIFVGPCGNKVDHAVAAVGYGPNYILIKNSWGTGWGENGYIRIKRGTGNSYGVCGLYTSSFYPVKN

| SMILES | Potency | max response, negative = inhibition |
| --- | --- | --- |
| Cc1ccc(-c2c3c(=O)n(C)c(=O)n(C)c3cn2-n2cnnc2)cc1 | 28.2 µM (active) | – |
| CCc1ccc(OCCCn2c(CCCNC(=O)C3CCCCC3)nc3ccccc32)cc1 | – | -1.28% |
| N#Cc1nc(Nc2cc(F)cc(Cl)c2)nc(NC2CCCC2)n1 | 1.12 µM (active) | – |
| CC(C)C[C@H](NC(=O)[C@@H]1O[C@H]1C(=O)O)C(=O)NCCCCN=C(N)N | 0.01 µM (active) | – |
| C=CCNC(=O)c1ccc2nc(-c3ccco3)c(-c3ccco3)nc2c1 | – | -64.7% |
| O=C1OC(/C=C/c2ccccc2)=NC/1=C/c1ccco1 | – | -2.34% |
| O=C(OCN1C(=O)c2ccccc2C1=O)/C(=C\c1ccco1)NC(=O)c1ccccc1 | – | -35.6% |
| N#Cc1nc(N)nc(N(c2ccccc2)c2ccccc2)n1 | 8.91 µM (active) and 11.2 µM (active) | – |
| CCCCNC(=O)Cn1c(SCc2cccc(Cl)c2)nc2ccncc21 | – | -12% |
| CCN(CC)c1nc(C#N)nc(OC)n1 | 5.01 µM (active) | – |
| Cc1ccc(SCCC(=O)OCC(=O)Nc2ncc(Cl)cc2Cl)cc1 | – | -6.29% |
| N#Cc1nc(Nc2cccc(Cl)c2)nc(NC2CCCC2)n1 | 0.891 µM (active) | – |
| Cn1c(C(=O)NCCN2CCc3ccccc3C2)cc2c(=O)[nH]c3ccccc3c21 | – | -20.9% |
| C=CC(=O)c1ccc2ccccc2c1 | 12.6 µM (active) | – |
| c1ccc2cc3c(NCCN4CCOCC4)ccnc3cc2c1 | – | -50.2% |
